# Source: PubChem (National Center for Advancing Translational Sciences (NCATS))
# Shown are actives, neighbours in structure and some others; about 3.3% of the full set was active somewhere.
# 12-hLO inh – inhibitors of human 12-lipoxygenase (ALOX12). P18054. Potency, µM (highest dose often 57.1 µM), hits mostly inhibitors. 0.12% of 150,000 active. purified 12-hLO, xylenol orange hydroperoxide absorbance; further: nearly all actives have a fitted effect of over 55% in size
#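 Purified human 12hLO (150 nM), preincubated 15 min with compound, then 40 uM arachidonic acid for 30 min, room temperature, Hepes pH 7.0 with 0.01% Triton X-100. Hydroperoxide detected by ferrous iron/xylenol orange; 573/405 nm absorbance ratio gives reaction progress.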
# NPSR antag – blocks cAMP signaling of the human neuropeptide S receptor. Q6W5P4. 1% of 220,000 active. Potency, µM (titrated, usually from 38.3 µM), actives largely listed as inhibitors. CHO-NPSR cells, cAMP TR-FRET, antagonist mode. AID 1461; further: nearly all actives have a fitted effect of over 50% in size
# Target sequence (Q6W5P4 whole entry, looked up): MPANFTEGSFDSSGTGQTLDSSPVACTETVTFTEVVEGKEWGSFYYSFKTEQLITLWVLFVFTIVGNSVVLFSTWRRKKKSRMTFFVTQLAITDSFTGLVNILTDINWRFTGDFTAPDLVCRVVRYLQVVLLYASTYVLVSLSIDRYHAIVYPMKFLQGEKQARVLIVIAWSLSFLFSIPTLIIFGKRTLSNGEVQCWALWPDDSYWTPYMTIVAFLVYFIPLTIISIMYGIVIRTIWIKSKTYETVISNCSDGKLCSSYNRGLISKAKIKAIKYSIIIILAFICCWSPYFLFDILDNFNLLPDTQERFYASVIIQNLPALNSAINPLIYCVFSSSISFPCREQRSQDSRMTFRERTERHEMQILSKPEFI
# PNC inhibitor – blocks assembly of the perinucleolar compartment; PC3M PTB-GFP, PNC prevalence imaging, 16 h; active compounds read low; activity change (PNC), negative = inhibition, % at 10 µM; 3.1% of 140,000 active;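 active means readout at or below -70, meaning at least 70% loss of cells showing the perinucleolar compartment, a nuclear body marking cancer cells; inconclusive means readout between -30 and a set limit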
#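 Read-out is percentage of cells bearing a perinucleolar compartment, from automated 20x imaging of fixed, Hoechst-stained PC3M PTB-GFP cells. Cells were seeded 4 h, then exposed 16 h to compound (23 nl of library stock) in duplicate plates.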
# IMPase cell inh – IMPase inhibition in cells; inhibition (IP1 accumulation), % at 46.1 µM; P97697; AID 901; 120,000 tested, under 10 active; CHO-M1 cells, IP1 accumulation, HTRF TR-FRET ratio; active means well fitted curve in the direction sought with a large enough effect in the signal ratio, not every such curve was filed as active; inconclusive means small, poorly fitted or top-dose-only effect, or a change in a side signal; inactive means no such curve, though single readings can be large or run the other way; the % refers to the signal ratio;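 further: cells stimulated with carbachol in lithium chloride buffer; higher means more IMPase inhibition seen as more IP1 and lower FRET ratio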
# Target sequence (P97697 whole entry, looked up): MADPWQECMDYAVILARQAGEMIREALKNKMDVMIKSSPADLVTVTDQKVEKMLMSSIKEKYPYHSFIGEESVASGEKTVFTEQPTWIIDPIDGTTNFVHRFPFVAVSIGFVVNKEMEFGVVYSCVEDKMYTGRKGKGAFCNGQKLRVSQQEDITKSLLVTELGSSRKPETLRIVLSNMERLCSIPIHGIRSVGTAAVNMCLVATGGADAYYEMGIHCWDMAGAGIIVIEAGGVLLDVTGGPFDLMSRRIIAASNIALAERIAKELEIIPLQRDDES
#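 Seeded CHO-M1 cells were dosed with compound at up to 46 uM, stimulated with carbachol for 30 min, then lysed in IP-One detection reagents. Higher IP1 lowers the TR-FRET signal.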
# HttQ103 aggreg – mutant huntingtin aggregation inhibition; PC12 HttQ103-GFP aggregates, Acumen cytometry, 40 h; Potency, µM (series often up to 46.1 µM), usual class: inhibitors; 1.1% of 220,000 active; further: nearly all actives have a fitted effect of over 60% in size
#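 Huntingtin Q103 exon 1–GFP aggregates in induced PC12 cells (100 nM tebufenozide) were quantified by cytometry from lysates, with compounds dosed in titration.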
# HTT ATP protect – protects HTT-Q103 PC12 cells, measured by ATP; Potency, µM (top dose mostly 56.4 µM), most hits filed as activators; 0.14% of 230,000 active; PC12 HTT-Q103 induced, cytoprotection, ATP luminescence, 40 h; further: nearly all actives have a fitted effect of over 45% in size
#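 Quantitative HTS on tebufenozide-induced (100 nM) PC12 cells expressing HTTQ103 exon 1–GFP; compounds tested as a concentration series; survival measured via cellular ATP.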
# A number is an active result; - = inactive; ? = inconclusive; . = no result given; [ ] = remark or other dose. Unless noted, the call rests on the fitted dose curve; in most records, active means well fitted curve in the direction sought with a large enough effect; inconclusive means small, poorly fitted or top-dose-only effect, or another doubt; inactive means no such curve, though single readings can be large; an effect the other way counts as inactive or inconclusive.
SMILES,12-hLO inh,NPSR antag,PNC inhibitor,IMPase cell inh,HttQ103 aggreg,HTT ATP protect
CCn1c(O)c(C=Nc2ccccc2)oc1=S,-,-,-93.7,-,-,-[10 µM]
COc1ccccc1OCc1ccc(C(=O)NCc2ccco2)o1,-,-,-86.4,?,-,-[0.074 µM]
CC(=O)c1ccc(C)cc1OC(=O)c1cccc(F)c1,.,-,.,.,-,-
Cc1ccc(S(=O)(=O)N2C(=O)/C(=C3\SC(=S)NC3=O)c3ccccc32)cc1,.,-,.,.,0.79µM,.
Cc1ccc(OCC(=O)Nc2cccc(-c3nnc(-c4ccccc4)o3)c2)c(C)c1,-,-,?,-,-,-[10 µM]
O=C(O)c1n[nH]c2c1CCCCC2,-,-[7.67 µM],-89,-,-,-[10 µM]
O=C(NNc1c2ccccc2nc2ccccc12)C(O)c1ccccc1 (stereo not drawn),.,10µM,.,.,-[9.22 µM],-[10 µM]
Cc1ccc(S(=O)(=O)n2ccc(-c3ccc(OCc4c(F)cccc4Cl)cc3)n2)cc1,-,-,-100,-,-,-[10 µM]
O=C(NCCc1ccc(Cl)cc1)c1nnc(Cc2ccc(F)cc2)o1,.,.,.,-,.,.
Cc1ccc(/C(C#N)=C\c2ccc(N3CCOCC3)o2)cc1,-,?,-,-,-[9.22 µM],-[10 µM]
COc1ccccc1CN1CCNC(=O)C1CC(=O)NCCc1cnccn1 (stereo not drawn),.,-,.,.,-,-
C(=N\Nc1nn[nH]n1)/c1ccccc1,-,-,-,-,-,-[10 µM]
O=C(OCc1cc2ccccc2[nH]c1=O)c1ccccc1,-,?,-,-,-,-[0.074 µM]
Cc1ccc2c(c1)C(c1ccc(F)cc1)N(C(=O)c1cc3ccccc3oc1=O)CC(=O)N2 (stereo not drawn),-,-,-89,.,-,.
Cc1ccc(NS(=O)(=O)N(C)C)cc1,-,-,-100,-,-,-[10 µM]
O=C(Nc1cccc(F)c1)N1CC[C@@]2(CCCN(S(=O)(=O)c3ccccc3)C2)C1,-,.,.,.,.,-
CCOc1ccccc1Nc1ncccc1C(=O)O,-,-,-,-,?,-[10 µM]
CCSc1cnn(-c2ccccc2)c(=O)c1SCC,-,12.6µM,-,?,-,-
O=[N+]([O-])c1ccc(O)c(/C=N\N=C2c3ccccc3-c3ccccc32)c1,-,-,?,.,11µM,-[10 µM]
O=C(CCc1ccccc1)N1CCN(CCO)CC1,-,-,-89.1,-,-,-
O=C1c2ccccc2C(=O)C1(c1ccccc1)N1CCN(c2cccc(Cl)c2)CC1,.,.,.,-,.,.
COCCn1nnnc1CN1CCC(C)CC1,-,-,-100.0,-,-,?
CC(C)COP(=O)(CNC(=O)CN1C(=O)c2ccccc2S1(=O)=O)OCC(C)C,-,-,-82,.,-,-[10 µM]
CC(=O)N/C(=C/c1ccc2c(c1)OCO2)C(=O)NCC(=O)O,-,-,-,.,3.16µM,.
COc1ccc(C(=O)CCN2CCCCCC2)cc1,-,-,-,-,?,-
SMILES,12-hLO inh,NPSR antag,PNC inhibitor,IMPase cell inh,HttQ103 aggreg,HTT ATP protect
Cc1ccc2[nH]c(=O)c3cc(C(=O)N(C)Cc4ccco4)sc3c2c1,-,?,-,-,-,-
CC(=O)Oc1c(C)cc(O)c2ccccc12,-,-,-,-,14µM,-
CC(C)Oc1cccc(C(=O)NC(=S)Nc2ccccc2)c1,?,-,-101,.,-,.
COC(=O)c1sc(N2C(=O)C(=O)/C(=C(/O)c3ccccc3)C2c2ccco2)nc1C (stereo not drawn),-,-,-84,.,-,.
CS(=O)(=O)N1CCC2(CCCN(C(=O)Nc3ccccc3)C2)CC1,-,.,.,.,.,-
CC(C)=CCC/C(C)=C/CC/C(C)=C/CSCC(=O)O,-,.,.,.,.,-
O=C(Nc1nc(-c2ccc3ccccc3c2)cs1)C1CCN(S(=O)(=O)c2cccs2)CC1,-,-,-87.3,.,-,-[10 µM]
O=C(NC1CC2CCC1C2)C1COc2ccccc2O1 (stereo not drawn),-,-,-86,-,-,-[1.9 µM]
CN(Cc1nc(-c2cccnc2)no1)S(=O)(=O)c1ccc2ccccc2c1,-,-,-,-,-,-
Cc1cc(S(=O)(=O)Nc2ccccc2C(=O)O)ccc1F,-,.,.,.,.,.
Cn1cc(-c2nc3cnc(N4CCNCC4)nc3n(-c3ccccc3)c2=O)c2ccccc21,.,.,.,.,.,-
CCCCCCCC1=Cc2ccccc2C(C(C(=O)OC)C(=O)OC)N1C(=O)OC (stereo not drawn),-[11.4 µM],.,.,.,.,?
Cn1c(SCC(=O)NCc2ccco2)nnc1-c1ccc(S(=O)(=O)N2CCOCC2)cc1,-,-,-100.0,-,-,-[10 µM]
N#C[C@@H]1[C@@H]2C(=O)N(c3ccc4c(c3)OCCO4)C(=O)[C@@H]2C2c3ccccc3C=CN21 (stereo partly drawn),-,-,-100,-,-,-[10 µM]
O=C(O)CCN1C(=S)CSC1=S,-[11.4 µM],.,.,.,.,-[10 µM]
CC(=O)CCS(=O)(=O)c1ccc(Oc2ccc(S(=O)(=O)CCC(C)=O)cc2)cc1,-,-,-,-,?,-[10 µM]
O=C(c1ccccc1)c1cc([N+](=O)[O-])ccc1N1CCOCC1,-,-,-112,-,-,-[10 µM]
COC(=O)c1cc(O)c(OCc2ccccc2)c(O)c1,-,-,-85.3,-,-,-[10 µM]
CCN(CC)S(=O)(=O)c1ccc(N/N=C/c2cc(OC)ccc2O)nc1,-,-,-,.,2.8µM,-[10 µM]
CCN(CC)C(=O)C1CCCc2c1[nH]c1ccc(Cl)cc21 (stereo not drawn),-,-,-93,-,-,-
COCCn1nnnc1CN1CCC(NC(=O)c2ccc(Br)cc2)CC1,-,-,-100.0,-,-,-[10 µM]
S=C(NCCN1CCOCC1)Nc1cccc2ccccc12,-,-,-,.,3.5µM,-[10 µM]
CCCCNC(=O)c1cc2c(-c3ccc(Cl)cc3)nn(C)c2s1,-,-,-,-,-,-
COc1cc(S(=O)(=O)N2CCN(Cc3ccc4c(c3)OCO4)CC2)c(C)cc1C,-,-,-119.3,-,?,-[10 µM]
COc1ccc(-c2oc3ncn4nc(-c5ccccc5O)nc4c3c2-c2ccc(OC)cc2)cc1,.,.,.,-,.,.
SMILES,12-hLO inh,NPSR antag,PNC inhibitor,IMPase cell inh,HttQ103 aggreg,HTT ATP protect
CC(=O)/C(=C\c1ccccc1)CC(=O)O,-,.,.,.,.,.
COc1ccccc1NC(=S)N(Cc1ccco1)Cc1cc2ccc(C)c(C)c2[nH]c1=O,-,-,-84,.,?,-[10 µM]
O=C(Nc1ccc2ccccc2c1)c1cnccn1,-,-,-,-,-,-[0.074 µM]
Cc1onc(-c2c(F)cccc2Cl)c1C(=O)NCCO,.,-,.,.,-,-
CCOc1ccc(C(=O)Nc2cc(-c3nc4ccccc4[nH]3)ccc2C)cc1[N+](=O)[O-],-,?,-,-,-,-
COC(=O)C(CC(=O)c1ccc(Cl)cc1)c1ccc(C)cc1 (stereo not drawn),-,-,-100,-,-,-[10 µM]
O=C(/C(=C/O)N=Nc1ccccc1)c1cccs1,.,10µM,.,.,-,-[10 µM]
